# Experimental data taken from publication PMC7862700, “An all-to-all approach to the identification of sequence-specific readers for epigenetic DNA modifications on cytosine”.
# Assays:
# Experiment in all cases: DAPPL (digital affinity profiling via proximity ligation, sequencing); 10 mM Tris-HCl pH 7.5, 50 mM NaCl, 1 mM DTT, 4% glycerol, room temperature, 30 min; GST-TFs on glutathione beads, 16-mer random dsDNA library, 0.1% formaldehyde crosslink after washing; high values mean tight binding
# [1] = target: T1, FLI1 (Homo sapiens, UniProt Q01543 1-452); details: protein: recombinant; tags: N-terminal GST; dsDNA, one strand shown
# T1 sequence: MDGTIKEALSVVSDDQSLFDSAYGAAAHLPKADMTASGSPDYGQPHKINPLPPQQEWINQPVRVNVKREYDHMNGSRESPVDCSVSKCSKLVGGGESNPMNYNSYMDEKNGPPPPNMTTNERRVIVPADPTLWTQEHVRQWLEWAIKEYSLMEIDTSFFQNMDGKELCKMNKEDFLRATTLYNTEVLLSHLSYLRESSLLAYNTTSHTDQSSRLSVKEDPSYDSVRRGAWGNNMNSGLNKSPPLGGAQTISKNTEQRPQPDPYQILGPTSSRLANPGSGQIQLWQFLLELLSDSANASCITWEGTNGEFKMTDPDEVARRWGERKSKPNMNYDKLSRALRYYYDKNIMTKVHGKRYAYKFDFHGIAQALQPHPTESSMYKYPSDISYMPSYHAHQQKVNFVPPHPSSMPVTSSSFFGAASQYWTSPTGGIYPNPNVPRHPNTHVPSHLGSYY
# Summary of the method: (§1)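 Pools of DNA-barcoded human transcription factors, expressed in yeast as GST fusions on glutathione beads and combined with a tag-only sample, were incubated with 200 nmole of a 16-mer random double-stranded DNA library. Incubation took 30 min at room temperature in Tris/NaCl/DTT/glycerol buffer and was followed by washing, 0.1% formaldehyde crosslinking, proximity ligation (BsaI/T4 ligase, 1 h, 37 °C), PCR amplification and sequencing on an Illumina NextSeq500. Binding signal is the ratio of a hexamer's read frequency for a factor to its frequency for the tag-only sample.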
# [2] = target: T2, ELK1 (Homo sapiens, UniProt P19419 1-428); details: protein: recombinant; tags: N-terminal GST; dsDNA, one strand shown
# T2 sequence: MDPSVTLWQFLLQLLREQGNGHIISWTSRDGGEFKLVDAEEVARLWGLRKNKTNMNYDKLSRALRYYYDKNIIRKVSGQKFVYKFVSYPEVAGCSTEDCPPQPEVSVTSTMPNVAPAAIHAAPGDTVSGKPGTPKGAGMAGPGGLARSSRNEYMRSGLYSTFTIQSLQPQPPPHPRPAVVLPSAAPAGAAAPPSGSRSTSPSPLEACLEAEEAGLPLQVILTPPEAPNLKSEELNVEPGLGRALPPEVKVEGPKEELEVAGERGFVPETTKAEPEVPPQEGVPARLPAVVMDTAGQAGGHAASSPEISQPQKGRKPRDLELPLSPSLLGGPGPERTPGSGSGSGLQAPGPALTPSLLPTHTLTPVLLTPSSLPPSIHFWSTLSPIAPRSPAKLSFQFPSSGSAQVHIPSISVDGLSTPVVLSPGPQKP
# Summary of the method: as §1
# [3] = target: T3, GABPA (Homo sapiens, UniProt Q06546 1-454); details: protein: recombinant; tags: N-terminal GST; dsDNA, one strand shown
# T3 sequence: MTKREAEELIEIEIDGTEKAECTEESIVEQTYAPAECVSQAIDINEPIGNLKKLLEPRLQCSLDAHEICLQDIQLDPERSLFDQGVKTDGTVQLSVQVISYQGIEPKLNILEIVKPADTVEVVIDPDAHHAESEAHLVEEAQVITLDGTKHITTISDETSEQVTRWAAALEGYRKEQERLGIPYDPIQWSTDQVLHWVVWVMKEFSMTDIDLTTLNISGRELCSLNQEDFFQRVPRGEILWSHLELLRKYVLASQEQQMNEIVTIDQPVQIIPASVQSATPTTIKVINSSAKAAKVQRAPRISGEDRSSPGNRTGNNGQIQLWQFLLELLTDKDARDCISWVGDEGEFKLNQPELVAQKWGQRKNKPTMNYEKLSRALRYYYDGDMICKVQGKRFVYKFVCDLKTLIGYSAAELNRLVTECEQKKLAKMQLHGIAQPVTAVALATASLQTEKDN
# Summary of the method: as §1
# [4] = target: T4, ERG (Homo sapiens, UniProt P11308 1-479); details: protein: recombinant; tags: N-terminal GST; dsDNA, one strand shown
# T4 sequence: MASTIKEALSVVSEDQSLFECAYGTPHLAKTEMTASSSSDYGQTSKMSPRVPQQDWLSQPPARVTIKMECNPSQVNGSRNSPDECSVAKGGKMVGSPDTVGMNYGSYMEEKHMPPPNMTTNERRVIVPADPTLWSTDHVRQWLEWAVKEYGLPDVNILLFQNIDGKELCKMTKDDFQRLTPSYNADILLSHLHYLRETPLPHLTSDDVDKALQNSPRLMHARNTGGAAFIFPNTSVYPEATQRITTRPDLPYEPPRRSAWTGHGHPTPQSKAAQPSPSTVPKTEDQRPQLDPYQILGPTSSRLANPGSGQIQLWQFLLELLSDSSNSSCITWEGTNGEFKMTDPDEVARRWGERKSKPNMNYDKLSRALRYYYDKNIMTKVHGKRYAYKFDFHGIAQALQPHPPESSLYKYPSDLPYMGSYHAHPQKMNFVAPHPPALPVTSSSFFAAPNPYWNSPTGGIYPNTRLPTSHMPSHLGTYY
# Summary of the method: as §1
# [5] = target: ELF1 (Homo sapiens, UniProt P32519 1-619); details: protein: recombinant; tags: N-terminal GST; dsDNA, one strand shown
# Summary of the method: as §1
# [6] = target: T5, EHF (Homo sapiens, UniProt Q9NZC4 1-300); details: protein: recombinant; tags: N-terminal GST; dsDNA, one strand shown
# T5 sequence: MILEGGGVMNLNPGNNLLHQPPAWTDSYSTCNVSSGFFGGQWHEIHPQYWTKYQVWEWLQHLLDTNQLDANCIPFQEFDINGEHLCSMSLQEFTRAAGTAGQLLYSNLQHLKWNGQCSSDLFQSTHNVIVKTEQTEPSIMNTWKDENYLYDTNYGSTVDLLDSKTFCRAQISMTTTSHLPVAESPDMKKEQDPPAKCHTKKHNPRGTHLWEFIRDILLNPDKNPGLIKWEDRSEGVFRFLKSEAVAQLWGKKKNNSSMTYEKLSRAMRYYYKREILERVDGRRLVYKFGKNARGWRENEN
# Summary of the method: as §1
# [7] = target: SPI1 (Homo sapiens, UniProt P17947 1-270); details: protein: recombinant; tags: N-terminal GST; dsDNA, one strand shown
# Summary of the method: as §1
# [8] = target: SPIB (Homo sapiens, UniProt Q01892 1-262); details: protein: recombinant; tags: N-terminal GST; dsDNA, one strand shown
# Summary of the method: as §1
# [9] = target: T6, ELK3 (Homo sapiens, UniProt P41970 1-407); details: protein: recombinant; tags: N-terminal GST; dsDNA, one strand shown
# T6 sequence: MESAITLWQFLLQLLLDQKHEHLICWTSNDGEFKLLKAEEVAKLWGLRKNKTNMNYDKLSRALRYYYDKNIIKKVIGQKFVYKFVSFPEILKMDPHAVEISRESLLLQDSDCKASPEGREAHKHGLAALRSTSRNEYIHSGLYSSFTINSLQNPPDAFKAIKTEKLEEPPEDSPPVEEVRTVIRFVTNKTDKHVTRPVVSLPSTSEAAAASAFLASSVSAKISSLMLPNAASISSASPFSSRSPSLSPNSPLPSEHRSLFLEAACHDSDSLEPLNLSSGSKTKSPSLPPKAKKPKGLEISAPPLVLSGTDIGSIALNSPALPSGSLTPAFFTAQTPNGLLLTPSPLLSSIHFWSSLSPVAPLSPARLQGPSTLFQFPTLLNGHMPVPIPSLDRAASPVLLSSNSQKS
# Summary of the method: as §1
# [10] = target: T7, FEV (Homo sapiens, UniProt Q99581 1-238); details: protein: recombinant; tags: N-terminal GST; dsDNA, one strand shown
# T7 sequence: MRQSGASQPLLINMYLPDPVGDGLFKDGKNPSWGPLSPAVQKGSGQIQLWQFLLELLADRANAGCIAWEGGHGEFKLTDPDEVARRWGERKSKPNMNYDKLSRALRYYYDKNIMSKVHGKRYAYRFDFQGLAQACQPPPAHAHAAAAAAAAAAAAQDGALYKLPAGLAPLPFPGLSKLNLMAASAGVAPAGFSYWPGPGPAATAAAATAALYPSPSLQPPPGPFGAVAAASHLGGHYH
# Summary of the method: as §1
# [11] = target: ETV5 (Homo sapiens, UniProt P41161 1-510); details: protein: recombinant; tags: N-terminal GST; dsDNA, one strand shown
# Summary of the method: as §1
# [12] = target: HSF1 (Homo sapiens, UniProt Q00613 1-529); details: protein: recombinant; tags: N-terminal GST; chain copies: 3; dsDNA, one strand shown
# Summary of the method: as §1
# [13] = target: T8, SPIC (Homo sapiens, UniProt Q8N5J4 1-248); details: protein: recombinant; tags: N-terminal GST; dsDNA, one strand shown
# T8 sequence: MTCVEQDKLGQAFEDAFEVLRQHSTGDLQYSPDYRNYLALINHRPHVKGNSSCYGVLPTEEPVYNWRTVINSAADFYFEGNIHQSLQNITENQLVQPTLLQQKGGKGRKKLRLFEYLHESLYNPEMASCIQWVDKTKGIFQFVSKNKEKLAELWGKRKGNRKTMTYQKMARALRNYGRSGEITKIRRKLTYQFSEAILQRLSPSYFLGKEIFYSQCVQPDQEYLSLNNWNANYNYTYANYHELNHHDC
# Summary of the method: as §1
# [14] = target: ELF4 (Homo sapiens, UniProt Q99607 1-663); details: protein: recombinant; tags: N-terminal GST; dsDNA, one strand shown
# Summary of the method: as §1
# [15] = target: T9, ELK4 (Homo sapiens, UniProt P28324-2 1-405); details: protein: recombinant; tags: N-terminal GST; dsDNA, one strand shown
# T9 sequence: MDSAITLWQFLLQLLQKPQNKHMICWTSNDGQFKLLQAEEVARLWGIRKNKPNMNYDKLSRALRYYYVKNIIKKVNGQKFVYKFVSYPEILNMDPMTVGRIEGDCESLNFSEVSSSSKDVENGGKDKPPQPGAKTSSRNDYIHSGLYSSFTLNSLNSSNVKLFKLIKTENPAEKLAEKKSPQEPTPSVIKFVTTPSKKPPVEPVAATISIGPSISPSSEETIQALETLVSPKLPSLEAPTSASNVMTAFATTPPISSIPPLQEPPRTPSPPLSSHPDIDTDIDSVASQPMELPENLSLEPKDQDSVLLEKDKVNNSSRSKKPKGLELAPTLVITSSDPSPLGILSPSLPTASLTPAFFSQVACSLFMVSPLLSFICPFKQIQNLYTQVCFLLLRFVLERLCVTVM
# Summary of the method: as §1
# [16] = target: T10, ETV2 (Homo sapiens, UniProt O00321 1-342); details: protein: recombinant; tags: N-terminal GST; dsDNA, one strand shown
# T10 sequence: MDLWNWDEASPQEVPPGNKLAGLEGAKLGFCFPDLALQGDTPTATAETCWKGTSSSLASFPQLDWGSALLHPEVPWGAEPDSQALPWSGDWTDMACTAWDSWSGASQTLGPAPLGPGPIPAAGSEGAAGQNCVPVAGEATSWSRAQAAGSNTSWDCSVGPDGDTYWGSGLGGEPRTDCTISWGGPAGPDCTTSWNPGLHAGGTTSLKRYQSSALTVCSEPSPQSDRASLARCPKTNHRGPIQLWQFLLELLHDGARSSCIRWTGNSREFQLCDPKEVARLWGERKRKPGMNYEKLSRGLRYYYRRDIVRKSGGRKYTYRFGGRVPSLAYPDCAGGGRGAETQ
# Summary of the method: as §1
# [17] = target: T11, ELF3 (Homo sapiens, UniProt P78545 1-371); details: protein: recombinant; tags: N-terminal GST; dsDNA, one strand shown
# T11 sequence: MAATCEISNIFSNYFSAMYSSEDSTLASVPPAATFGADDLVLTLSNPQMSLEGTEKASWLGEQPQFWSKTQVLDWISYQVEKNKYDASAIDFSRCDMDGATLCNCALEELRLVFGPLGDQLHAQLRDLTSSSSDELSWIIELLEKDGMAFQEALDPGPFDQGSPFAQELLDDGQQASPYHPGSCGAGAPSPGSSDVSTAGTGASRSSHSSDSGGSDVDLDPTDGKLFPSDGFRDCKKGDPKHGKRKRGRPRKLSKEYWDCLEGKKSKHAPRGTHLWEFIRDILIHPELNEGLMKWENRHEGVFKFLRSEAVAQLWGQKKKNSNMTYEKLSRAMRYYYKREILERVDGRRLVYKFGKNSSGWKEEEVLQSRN
# Summary of the method: as §1
# [18] = target: CRX (Homo sapiens, UniProt O43186 1-299); details: protein: recombinant; tags: N-terminal GST; dsDNA, one strand shown
# Summary of the method: as §1
# [19] = target: ETV1 (Homo sapiens, UniProt P50549 1-477); details: protein: recombinant; tags: N-terminal GST; dsDNA, one strand shown
# Summary of the method: as §1
# Chain of CRX (O43186 whole entry): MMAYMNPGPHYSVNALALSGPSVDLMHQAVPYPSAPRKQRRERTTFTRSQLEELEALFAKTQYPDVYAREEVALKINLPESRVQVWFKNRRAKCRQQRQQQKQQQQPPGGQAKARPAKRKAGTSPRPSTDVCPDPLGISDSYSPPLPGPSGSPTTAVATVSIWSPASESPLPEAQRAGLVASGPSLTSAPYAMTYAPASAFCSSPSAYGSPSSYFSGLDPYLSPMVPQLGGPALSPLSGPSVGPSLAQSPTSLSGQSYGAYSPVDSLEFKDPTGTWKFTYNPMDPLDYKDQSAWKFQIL
# Chain of ELF4 (Q99607 whole entry): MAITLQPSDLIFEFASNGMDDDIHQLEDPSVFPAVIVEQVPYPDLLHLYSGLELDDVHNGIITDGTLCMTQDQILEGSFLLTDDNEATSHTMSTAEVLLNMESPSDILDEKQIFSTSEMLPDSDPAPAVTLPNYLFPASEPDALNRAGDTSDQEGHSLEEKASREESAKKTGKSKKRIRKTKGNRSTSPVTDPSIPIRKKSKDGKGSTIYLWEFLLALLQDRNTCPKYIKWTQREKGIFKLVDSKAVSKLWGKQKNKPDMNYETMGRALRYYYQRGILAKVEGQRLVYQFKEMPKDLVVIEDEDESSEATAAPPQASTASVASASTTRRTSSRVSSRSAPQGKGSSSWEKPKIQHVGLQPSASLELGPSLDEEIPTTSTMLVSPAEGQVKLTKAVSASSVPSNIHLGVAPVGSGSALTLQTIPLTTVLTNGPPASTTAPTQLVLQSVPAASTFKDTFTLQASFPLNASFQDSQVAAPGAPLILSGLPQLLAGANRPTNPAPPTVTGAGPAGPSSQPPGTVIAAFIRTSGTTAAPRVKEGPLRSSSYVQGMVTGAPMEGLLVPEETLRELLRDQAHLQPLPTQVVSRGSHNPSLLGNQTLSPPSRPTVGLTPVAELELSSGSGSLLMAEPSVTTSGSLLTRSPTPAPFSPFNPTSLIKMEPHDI
# Chain of ELF1 (P32519 whole entry): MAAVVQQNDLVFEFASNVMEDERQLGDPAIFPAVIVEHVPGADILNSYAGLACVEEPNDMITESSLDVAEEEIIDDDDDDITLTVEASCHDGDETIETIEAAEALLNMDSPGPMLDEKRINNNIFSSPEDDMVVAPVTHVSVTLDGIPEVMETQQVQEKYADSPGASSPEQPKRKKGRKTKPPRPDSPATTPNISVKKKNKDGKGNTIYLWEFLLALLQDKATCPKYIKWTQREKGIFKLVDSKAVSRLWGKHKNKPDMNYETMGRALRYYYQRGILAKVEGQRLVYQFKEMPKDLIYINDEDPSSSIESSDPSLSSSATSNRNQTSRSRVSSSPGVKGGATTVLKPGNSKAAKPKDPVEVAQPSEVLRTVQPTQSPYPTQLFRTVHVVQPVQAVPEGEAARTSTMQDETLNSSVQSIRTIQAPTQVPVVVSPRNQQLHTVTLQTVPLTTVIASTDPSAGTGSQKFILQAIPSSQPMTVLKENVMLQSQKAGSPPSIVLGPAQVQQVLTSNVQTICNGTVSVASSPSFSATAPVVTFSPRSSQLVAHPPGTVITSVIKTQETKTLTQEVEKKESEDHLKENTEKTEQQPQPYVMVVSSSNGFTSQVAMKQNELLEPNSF
# Chain of ETV1 (P50549 whole entry): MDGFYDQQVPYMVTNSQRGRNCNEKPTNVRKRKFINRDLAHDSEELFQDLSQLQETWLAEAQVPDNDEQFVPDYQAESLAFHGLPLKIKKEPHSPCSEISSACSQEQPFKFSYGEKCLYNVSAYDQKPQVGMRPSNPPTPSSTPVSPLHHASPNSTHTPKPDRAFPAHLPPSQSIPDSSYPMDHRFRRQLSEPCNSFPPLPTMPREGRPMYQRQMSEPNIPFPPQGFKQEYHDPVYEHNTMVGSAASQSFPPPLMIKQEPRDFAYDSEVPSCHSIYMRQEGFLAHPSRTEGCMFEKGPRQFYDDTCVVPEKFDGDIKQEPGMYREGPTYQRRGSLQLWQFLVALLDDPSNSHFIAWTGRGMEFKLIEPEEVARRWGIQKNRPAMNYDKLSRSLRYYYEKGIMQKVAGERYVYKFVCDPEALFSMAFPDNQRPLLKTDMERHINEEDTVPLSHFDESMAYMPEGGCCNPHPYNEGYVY
# Chain of SPIB (Q01892 whole entry): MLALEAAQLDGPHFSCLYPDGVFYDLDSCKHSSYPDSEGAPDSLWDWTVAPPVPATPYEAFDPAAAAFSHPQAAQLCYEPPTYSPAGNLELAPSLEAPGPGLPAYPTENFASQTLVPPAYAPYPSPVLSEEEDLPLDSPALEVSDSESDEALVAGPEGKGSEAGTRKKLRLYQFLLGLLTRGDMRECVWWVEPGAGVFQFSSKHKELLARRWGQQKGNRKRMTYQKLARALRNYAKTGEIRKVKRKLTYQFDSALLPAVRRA
# Chain of ETV5 (P41161 whole entry): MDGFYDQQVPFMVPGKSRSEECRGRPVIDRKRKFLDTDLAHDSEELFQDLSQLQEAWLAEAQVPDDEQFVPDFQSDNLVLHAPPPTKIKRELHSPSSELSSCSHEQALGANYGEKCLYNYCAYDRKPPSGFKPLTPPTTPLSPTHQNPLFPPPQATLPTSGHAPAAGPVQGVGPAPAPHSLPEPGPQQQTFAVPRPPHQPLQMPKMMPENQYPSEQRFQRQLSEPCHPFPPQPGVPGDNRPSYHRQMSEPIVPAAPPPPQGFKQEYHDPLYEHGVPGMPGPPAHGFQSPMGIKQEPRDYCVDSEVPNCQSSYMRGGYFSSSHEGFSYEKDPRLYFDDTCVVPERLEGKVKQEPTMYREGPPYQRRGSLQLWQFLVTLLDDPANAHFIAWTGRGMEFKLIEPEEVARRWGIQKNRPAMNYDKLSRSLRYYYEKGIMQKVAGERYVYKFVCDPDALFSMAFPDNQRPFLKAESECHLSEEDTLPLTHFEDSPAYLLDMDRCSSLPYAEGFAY
# Chain of HSF1 (Q00613 whole entry): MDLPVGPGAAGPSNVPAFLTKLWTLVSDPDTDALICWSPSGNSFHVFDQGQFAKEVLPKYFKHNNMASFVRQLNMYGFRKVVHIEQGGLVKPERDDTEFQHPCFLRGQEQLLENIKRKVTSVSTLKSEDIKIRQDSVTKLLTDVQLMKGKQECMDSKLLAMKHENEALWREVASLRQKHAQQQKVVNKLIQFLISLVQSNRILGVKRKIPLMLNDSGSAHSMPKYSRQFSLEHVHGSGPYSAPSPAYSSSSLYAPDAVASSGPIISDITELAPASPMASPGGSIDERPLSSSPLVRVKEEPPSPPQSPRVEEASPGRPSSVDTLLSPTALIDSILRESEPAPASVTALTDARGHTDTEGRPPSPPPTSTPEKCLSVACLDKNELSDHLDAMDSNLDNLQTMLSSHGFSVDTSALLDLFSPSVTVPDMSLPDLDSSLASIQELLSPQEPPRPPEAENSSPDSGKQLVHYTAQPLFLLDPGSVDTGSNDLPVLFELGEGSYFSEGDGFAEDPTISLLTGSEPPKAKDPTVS
sequence,measurement,setting,value
TTCGAG,binding signal,[1],"1.18 fold enrichment (6-mer frequency, TF over GST control)"
same,binding signal,[2],"1.23 fold enrichment (6-mer frequency, TF over GST control)"
same,binding signal,[3],"1.31 fold enrichment (6-mer frequency, TF over GST control)"
same,binding signal,[4],"1.14 fold enrichment (6-mer frequency, TF over GST control)"
same,binding signal,[5],"1.25 fold enrichment (6-mer frequency, TF over GST control)"
same,binding signal,[6],"1.19 fold enrichment (6-mer frequency, TF over GST control)"
same,binding signal,[7],"1.21 fold enrichment (6-mer frequency, TF over GST control)"
same,binding signal,[8],"1.31 fold enrichment (6-mer frequency, TF over GST control)"
same,binding signal,[9],"1.3 fold enrichment (6-mer frequency, TF over GST control)"
same,binding signal,[10],"1.21 fold enrichment (6-mer frequency, TF over GST control)"
same,binding signal,[11],"1.28 fold enrichment (6-mer frequency, TF over GST control)"
same,binding signal,[12],"4.43 fold enrichment (6-mer frequency, TF over GST control)"
same,binding signal,[13],"1.13 fold enrichment (6-mer frequency, TF over GST control)"
same,binding signal,[14],"1.29 fold enrichment (6-mer frequency, TF over GST control)"
same,binding signal,[15],"1.26 fold enrichment (6-mer frequency, TF over GST control)"
same,binding signal,[16],"1.14 fold enrichment (6-mer frequency, TF over GST control)"
same,binding signal,[17],"1.25 fold enrichment (6-mer frequency, TF over GST control)"
same,binding signal,[18],"1.96 fold enrichment (6-mer frequency, TF over GST control)"
same,binding signal,[19],"1.37 fold enrichment (6-mer frequency, TF over GST control)"
